This is an account of results in PubChem BioAssay.

Calls of active or inactive are those of the source.

A short description of one experiment: probe aLefty1 binding on compound microarray – biochemical, small-molecule microarray, 635/667 nm fluorescence, primary screen (AID 1153).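 Note: score merges spot fluorescence with signal-to-noise ratio from the scanned slide images.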 Conditions: higher = more signal.
As to `CC(C)N1CC=CC23O[C@@H]4C=CCCOC(=O)C4[C@H]2C(=O)N(CCCCCCO)[C@@H]3C1=O` (some centres not stated), the composite z-score was -0.007.

For `CCCNC(=O)[C@@H]1c2ccccc2C(=O)N(Cc2ccccc2Cl)[C@H]1c1ccc(CO)cc1`, the composite z-score turned out to be 0.227.

For `CCN1C(=O)[C@H]2[C@H]3[C@H](O)[C@H](O)CC(=NOCc4ccccc4)[C@H]3CC[C@H]2C1=O`, the composite z-score was -0.276.

As to `C[C@H](c1ccccc1)N1C(=O)[C@H]2[C@H]3[C@H](O)[C@H](O)CC(=O)[C@@H]3CC[C@H]2C1=O`, the composite z-score is 0.173.

Regarding `COC(=O)C1=C(C)[C@@H](O)[C@@H](C)[C@H](c2c(OC)c(OC)c(C)c(OC)c2OC)O1`, the composite z-score is -0.356.

Consider `CC(=O)OC[C@H]1O[C@H](CC=NOC[C@@H](C)[C@H](OCc2ccccc2)C(C)C)C=C[C@@H]1OC(C)=O`, for which the composite z-score is -0.101.

Another experiment is described as follows: plasmodial surface anion channel blockers, osmotic lysis – cell-based, P. falciparum Indochina, OD700, 1 h, primary screen (AID 1154). Particulars: P. falciparum Indochina infected RBC osmotic lysis, higher = more signal, called active from +8 up or from −8 down.
Consider `COCCCNC(=O)[C@@]1(Sc2ccc(C)cc2)CC(=O)N(Cc2ccccc2)[C@@H]1c1ccc(CO)cc1I`, for which the z-score was 4.55 (inactive).

In the case of `COC(=O)[C@H](C)NC(=O)CCC1CC(OC(=O)NCCc2ccc(F)cc2)CC2(CCCC(COC(=O)NCC(c3ccccc3)c3ccccc3)O2)O1` (some centres not stated), the z-score is 8.81 (active).

As for `COc1ccccc1CN1C(=O)c2ccccc2[C@@H](C(=O)NCC(F)(F)F)[C@@H]1c1ccc(CO)cc1`, the z-score was 2.54 (inactive).

With `Cc1cc2c(c(=O)o1)[C@H](O)[C@H]1O[C@H]1C2=O`, the z-score is -0.228 (inactive).

Take `CCN(CC)c1ccc(N2CC=CC34O[C@@H]5/C=C\CCC(C)OC(=O)C5[C@H]3C(=O)N(CCCO)[C@@H]4C2=O)cc1` (some centres not stated): the z-score was 1.43 (inactive).

In the case of `O=C1O[C@@H](c2ccccc2)[C@@H](c2ccccc2)N2[C@@H](c3ccccc3OCCO)[C@]3(C(=O)Nc4ccc(C#CCCO)cc43)[C@@H](C(=O)O)[C@H]12`, the z-score was 1.32 (inactive).

For `COc1ccc([Si](C)(C)[C@@H]2[C@@H](CC(=O)N3CCC[C@H]3CO)O[C@]3(C(=O)N(Cc4cccc(N5CCC5=O)c4)c4ccccc43)[C@H]2C)cc1`, the z-score is 4.64 (inactive).

Take `CC(C)(C)N1CC=CC23O[C@@H]4C=CCCOC(=O)C4[C@H]2C(=O)N(CCCCCO)[C@@H]3C1=O` (some centres not stated): the z-score was 1.03 (inactive).

`COc1cccc([C@@H]2Oc3ccc(Br)cc3C(=O)[C@H]2O)c1`: the z-score is 20 (active).

Consider `CO[C@H]1COC(=O)[C@@H]2CCCN2C(=O)CC=C[C@@H](C)[C@H](OC)COC(=O)CC=C[C@@H]1C`, for which the z-score is -0.0558 (inactive).

Consider `CC(CCN1CCc2nc(-c3ccccc3)c(-c3ccccc3)cc2C1)=NO[C@H](C)c1cn([C@@H]2COC[C@H]2O)nn1`, for which the z-score was 4.09 (inactive).

For the compound `COC(=O)[C@H]1COC(c2ccc(OCCCO)cc2)=N1`, the z-score was 22.4 (active).

Regarding `O=C1[C@H]2[C@H]3[C@H](O)[C@H](O)CC(=NOC[C@@H](O)COCc4ccco4)[C@H]3CC[C@H]2C(=O)N1Cc1ccc2c(c1)OCO2`, the z-score was 8.99 (active).

Consider `CC[C@@H](c1ccccc1)n1c(=O)n2n(c1=O)[C@H]1[C@H](O)[C@@H]3O[C@@H]3C(=NOCC=C(C)CCC=C(C)C)[C@H]1CC2`, for which the z-score was 1.27 (inactive).

`C[C@@H](c1ccccc1)N1C(=O)[C@H]2[C@H]3[C@H](O)[C@H](O)CC(=NOC[C@@H](O)COCc4ccco4)[C@@H]3CC[C@H]2C1=O`: the z-score was 0.169 (inactive).

In the case of `CO[C@H]1O[C@H](CO)[C@@H](OC(=O)Nc2ccc3c(c2)OCO3)[C@H](OC(=O)Nc2ccccc2-c2ccccc2)[C@@H]1OC(=O)Nc1ccccc1-c1ccccc1`, the z-score is 2.44 (inactive).

As for `NCCCCCNC(=O)[C@@H]1C[C@@H]2C(=O)N3CCC[C@H]3C(=O)N2[C@@H]1c1cccc(OCCO)c1`, the z-score was 3.25 (inactive).

Regarding `C[C@@H]1C=CCC(=O)OC[C@H](C)C(=O)N2CCC[C@H]2C(=O)OC1`, the z-score is 0.29 (inactive).

For the compound `CCCC=C(CCC)[C@@H](NC(=O)c1ccc(-c2ccccc2)cc1)c1ccc(C(=O)OC)cc1`, the z-score was 0.626 (inactive).

As to `CCOC(=O)[C@H](Cc1ccccc1)NC(=O)CCC1CC(OC(=O)NCc2ccc3c(c2)OCO3)CC2(CCCC(COC(=O)NCC3CCCCC3)O2)O1` (some centres not stated), the z-score was 0.732 (inactive).

As for `COc1ccc(COC(=O)NN=C2C[C@@H](O)[C@@H](O)[C@@H]3[C@@H]4C(=O)N(c5ccc(F)cc5F)C(=O)[C@@H]4CC[C@@H]23)cc1`, the z-score was 5.54 (inactive).

For `CC(C)[C@@H](OCc1ccccc1)[C@H](C)C=NO[C@H](C)c1cn([C@H](CO)Cc2ccccc2)nn1`, the z-score was -0.146 (inactive).

On to `COC(=O)[C@H](C)NC(=O)CCC1CC(OC(=O)NCc2cccc3ccccc23)CC2(CCCC(COC(=O)NCCc3ccc(Cl)cc3)O2)O1` (some centres not stated), for which the z-score was 0.119 (inactive).

Consider `COc1ccc(-c2nc3c(c4c2C[C@H](C)OC4)CN(CCC(C)C)CC3)cc1`, for which the z-score is 1.78 (inactive).

Take `O=C(NN=C1C[C@@H](O)[C@@H](O)[C@@H]2[C@@H]3C(=O)N(c4cccc(Oc5ccccc5)c4)C(=O)[C@@H]3CC[C@H]12)OCc1ccccc1`: the z-score is 2.26 (inactive).

`CCOC(=O)CCN1C(=O)[C@H]2[C@H]3[C@H](O)[C@H](O)CC(=NNC(=O)OCc4ccc(OC)cc4)[C@@H]3CC[C@H]2C1=O`: the z-score is 6.59 (inactive).

In the case of `CCN1C(=O)[C@H]2[C@H]3[C@H](O)C=CC(=O)[C@@H]3CC[C@H]2C1=O`, the z-score was -0.441 (inactive).

With `C=C(CCCC)C(=O)CC[C@@H](OC(C)=O)c1cccc(OCCO)c1`, the z-score is 2.82 (inactive).

Regarding `O=C1C[C@]2(c3ccc([N+](=O)[O-])cc3)C(=O)N(CCN3CCOCC3)c3cc(CO)ccc3[C@H]2N1CC12CC3CC(CC(C3)C1)C2`, the z-score is 1.4 (inactive).

Turning to `[N-]=[N+]=NCc1ccccc1[C@@H]1OC(c2ccc(OCCCO)cc2)=N[C@]1(Cc1ccccc1)C(=O)N1CCOCC1`, the z-score is 16.7 (active).

As for `CC(C)N1CC=CC23O[C@@H]4C=CCCOC(=O)C4[C@H]2C(=O)N(CCCCCCO)[C@@H]3C1=O` (some centres not stated), the z-score was 0.156 (inactive).

Consider `CCCNC(=O)[C@@H]1c2ccccc2C(=O)N(Cc2ccccc2Cl)[C@H]1c1ccc(CO)cc1`, for which the z-score is 1.8 (inactive).

On to `CCN1C(=O)[C@H]2[C@H]3[C@H](O)[C@H](O)CC(=NOCc4ccccc4)[C@H]3CC[C@H]2C1=O`, for which the z-score was 1.78 (inactive).

In the case of `C[C@H](c1ccccc1)N1C(=O)[C@H]2[C@H]3[C@H](O)[C@H](O)CC(=O)[C@@H]3CC[C@H]2C1=O`, the z-score was 0.12 (inactive).

As for `COC(=O)C1=C(C)[C@@H](O)[C@@H](C)[C@H](c2c(OC)c(OC)c(C)c(OC)c2OC)O1`, the z-score was 0.211 (inactive).

Turning to `CC(=O)OC[C@H]1O[C@H](CC=NOC[C@@H](C)[C@H](OCc2ccccc2)C(C)C)C=C[C@@H]1OC(C)=O`, the z-score is 1.25 (inactive).
